# Sampled rows, rich in hits. Any-hit rate of the full collection: about 1.5%.
# F-actin modifier: cytoskeleton assembly modification; HUVEC TNFa F-actin phalloidin imaging, high content; inhibition, % at 2 µM; 0.18% of 91,000 active; AID 836;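 active = inhibition above the batch mean plus 3 SD and confirmed as a hit by visual image inspection, cut at about 30% in these data, passing the limit was not always enough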
# Measles CPE: protection of cells from measles virus; Measles virus-infected cells, CPE protection, absorbance; protection (pct of control), % at 4 µM; 1.5% of 140,000 active; in the data active = protection mostly above about 24%, no sharp cut-off; inactive = mostly below about 26%
# Active calls of the source: *; . = no result given.
SMILES,F-actin modifier,Measles CPE
Cc1cccc(S(=O)(=O)NNC(=O)c2sc(C)nc2C)c1,.,6.3
CC1=C(C)CC(C(=O)c2ccccc2)C(C(=O)O)C1 (stereo unspecified),5.7,47.7*
Oc1ccccc1C=Nc1ccccc1-c1nc2ccccc2[nH]1,.,57.7*
COc1ccccc1Oc1c(C)oc2c(CN(C)C)c(O)ccc2c1=O,.,14.8
CCCn1c(=S)[nH]c2cc(C(=O)N3CCc4ccccc43)ccc2c1=O,4.8,11.7
Cc1ccc(C(=O)NNC(=O)CCN2C(=O)C3CCCCC3C2=O)cc1 (stereo unspecified),.,3.5
O=C(Nc1ccc(-c2nc3cc(NC(=O)c4cccs4)ccc3o2)cc1)c1cccs1,17.9,13.1
O=C1/C(=C\c2ccco2)SC(=S)N1c1ccc(O)cc1,.,39.2*
CCSc1nc(CC)c2c(c1C#N)CCCC2,.,4.8
Cc1cc(NC(=O)CSc2nnnn2C)n(-c2ccccc2)n1,34.6*,24.2
N#Cc1cn(OCc2ccccc2)c(=O)[nH]c1=O,.,30.7*
CC(C)(C)OC(=O)N1CCC(c2c(C(=O)O)cnn2-c2ccccc2)CC1,0.2,31.7*
CN1CCN(C(=S)SCC(=O)Nc2nc(-c3ccccc3)c(-c3ccccc3)o2)CC1,.,7.9
COCCCNC(=O)C1CCCN(S(=O)(=O)c2ccc(C)cc2)C1 (stereo unspecified),-8.4,9.4
Nc1cc(N)nc(SCC(=O)NCC2CCCO2)n1 (stereo unspecified),12.5,31.1*
O=C(NC1CCCCC1)c1ccc(CNc2ccccc2)o1,18.5,35.7*
COc1cc(NC(=S)NC(=O)c2ccccc2F)ccc1NC(=O)c1ccco1,.,7.6
CSc1nc(-c2ccc(Cl)cc2)nn1C(=O)c1ccco1,-23.4,51.6*
CCCCC(CC)C(=O)NCCCN1CCN(CCCNC(=O)C(CC)CCCC)CC1 (stereo unspecified),.,35.9*
Cc1ccc(CN2CCN(/N=C/c3cc(Br)cc(Br)c3O)CC2)c(C)c1,.,4.5
COCCNC(=O)C(c1cccs1)N(Cc1ccccc1)C(=O)Cn1nnc2ccccc21 (stereo unspecified),-3.4,8.1
COCCn1c(SC(C)C(=O)Nc2ncc(Cl)cc2Cl)nc2ccccc21 (stereo unspecified),2.8,52.6*
Oc1[nH]c2ccccc2c1C=Nc1ccc2c(c1)OCO2,.,6.1
COC(=O)c1ccc(CSc2nnc(-c3c[nH]c4ccccc34)n2-c2ccccc2)cc1,.,53.8*
COC(=O)c1ccc(Oc2c(Cl)cccc2[N+](=O)[O-])cc1,.,12.1
SMILES,F-actin modifier,Measles CPE
Cc1ccc(C(=O)COC(=O)c2ccc(-c3cnc4ccccc4n3)cc2)cc1C,.,19.1
CCC(/C=N/NC(=O)C(N)=O)CC,.,3.8
O=C(Nc1ccc(S(=O)(=O)Nc2nccs2)cc1)c1ccc(S(=O)(=O)N2CCOCC2)cc1,.,66.8*
Cc1cc2ncn(C(=O)c3cc(-c4ccccc4)nc4ccccc34)c2cc1C,.,29.2*
CCN(CC)C(=O)C1=C(C)Nc2nnnn2C1c1cccnc1 (stereo unspecified),0.1,28.8*
CCCCNC(=O)CCn1nc(-c2ccccc2)ccc1=O,-4.3,49.5*
COc1ccc(/C(N)=N/OC(=O)Cc2ccc(OC)c(OC)c2)cc1,2.1,15.2
CCCCCCCCC[n+]1cccc2c3ccccc3ccc21,-10.4,28.9*
O=C(COc1ccccc1Br)NCCc1nc2ccccc2[nH]1,.,12.0
CC(=O)Nc1ccccc1-c1nc2ccccc2nc1OCC(=O)c1ccc2ccccc2c1,3.9,16.3
CN1CCN(C(=O)c2ccccc2NC(=O)C(C)(C)C)CC1,-9.0,9.1
CCNS(=O)(=O)c1cc(OC)c(Cl)cc1OC,.,4.5
COc1ccc(C(=O)NC(=S)Nc2ccc3c4c(cccc24)CC3)cc1OC,.,29.6
CN(C)S(=O)(=O)Nc1ccc(Br)cc1F,-8.4,4.9
CCc1sc(NC(=O)COC)nc1-c1ccccc1,19.6,28.2*
O=S(=O)(Nc1ccc(Cc2ccncc2)cc1)c1cccs1,-9.9,45.8*
Cc1noc(C)c1S(=O)(=O)N1CCC(C(=O)N2CCN(c3ccc(F)cc3)CC2)CC1,-1.1,2.6
Brc1ccc(-c2nnc3n2CCCCC3)cc1,-1.8,10.0
Cc1ccccc1OCCNC(=O)/C=C/c1ccccc1,.,25.4
O=C(Nc1ccccc1)Nc1ccc(F)c([N+](=O)[O-])c1,.,9.9
COc1ccccc1N1C(=O)C2C(c3ccccc3F)NN(C(=O)c3ccc(C)cc3)C2C1=O (stereo unspecified),.,50.6*
O=C(CCN1C(=O)C2C3C=CC(C3)C2C1=O)NCC1CCCO1 (stereo unspecified),69.0*,18.5
CC(=O)Nc1cccc(/C(C)=N\NC(=O)c2ccc(Cn3nc([N+](=O)[O-])c(Cl)c3C)o2)c1,.,9.5
N#CC(c1ccccc1)N(CCCCl)C(=O)c1ccc(Br)cc1 (stereo unspecified),.,4.9
CC1(C)Cc2ccccc2-c2nnc(-c3ccccc3)n21,.,13.3
SMILES,F-actin modifier,Measles CPE
O=C(Cn1ncc2ccccc21)N1CCc2ccccc21,.,44.8*
CCOc1nc(S(=O)(=O)c2ccc(C)cc2)c(Cl)s1,29.6,4.0
CN(C(=S)NC(=O)CCCOc1ccc(Cl)cc1Cl)c1ccccc1,14.5,5.6
COc1ccc(CCNC(=O)C2CCN(Cc3nc(-c4ccccc4F)oc3C)CC2)cc1OC,19.5,5.3
COc1ccc(-c2c(C)n([O-])c(C)c(C)[n+]2=O)cc1OC,31.0,13.5
CCOC(=O)c1ccc(NC(=S)N(CCCN2CCCC(C)C2)Cc2ccco2)cc1 (stereo unspecified),.,8.4
COc1ccc(C(NC(=O)C2CCCCC2)c2c(O)ccc3ccccc23)cc1 (stereo unspecified),.,2.3
Cc1ccc(Nc2nc3ccccc3s2)cc1,.,18.2
Cc1cc2c(nn1)CCc1nonc1-2,12.2,5.7
CCCCC(=O)N/N=C/c1ccc(N2CCOCC2)c([N+](=O)[O-])c1,.,0.6
CC1(C)CC(=O)C2=C(C1)N(c1ccc(F)cc1)C(=O)CC2c1ccsc1 (stereo unspecified),-3.6,6.5
COc1ccc(/C=C/C(=O)OCC(=O)Nc2ccc(C)cc2)cc1S(=O)(=O)N1CCOCC1,.,5.0
CC(=O)c1ccc(NC(=O)C(C)OC(=O)c2ccc(NS(=O)(=O)c3ccc(F)c(F)c3)cc2)cc1 (stereo unspecified),.,24.6
Cc1onc(-c2ccccc2Cl)c1C(=O)NCc1cccs1,-1.9,3.3
COc1ccc2c(c1)C1CC(C)(NC(=O)C1C(=O)c1ccccc1)O2 (stereo unspecified),0.9,4.4
Cc1ccc(S(=O)(=O)Cn2nnnc2C(C)N2CCN(C(=O)c3ccco3)CC2)cc1 (stereo unspecified),46.3,55.8*
N#Cc1ccc(-n2nccc2-c2cnc3n(c2=O)CCS3)cc1,-12.6,40.5*
CC(C)CC(=O)NCCCN1CCN(CCCNC(=O)CC(C)C)CC1,9.4,25.4
COc1ccc(CN2CCC(=O)NC2=O)cc1,-19.2,11.0
Cc1ccc(NC(=O)c2ccccc2N(C)S(C)(=O)=O)cc1C,.,6.0
CSc1nc(-c2ccco2)nn1C(=O)c1ccco1,.,29.1
COC(=O)Cc1ccc(NC(=S)N2CCN(c3cccc(O)c3)CC2)cc1,.,23.9
N#CC1=C2SCC(O)(c3ccccc3)N2C(=O)CC1c1cccs1 (stereo unspecified),35.0*,12.5
COc1ccc2c(c1)OC13CCCCC1C2C(C(=O)c1ccccc1)C(=O)N3 (stereo unspecified),-17.0,-0.9

# High-throughput results: PubChem BioAssay, several laboratories
